The results in this text go back to PubChem BioAssay AID2289 (National Center for Advancing Translational Sciences (NCATS), 2010).

In all, about 340,000 compounds went through this assay and about 3,300 (0.97%) were called active. Another 9% or so got no clear call; they are omitted. Calls come from the whole dose curve; as a rule, active = well fitted inhibition curve with a large enough effect; inconclusive = small, poorly fitted or top-dose-only effect, or effect the other way; inactive = flat fitted curve, though single readings scatter. Some of the results follow.
Potency is the fitted concentration of half-maximal effect.

This test in a line: qHTS Assay for Modulators of miRNAs and/or Inhibitors of miR-21. Note: nearly all actives have a fitted effect of over 55% in size. The settings on record: HeLa miR-21-FLuc reporter, luciferase luminescence, 48 h; actives lower the signal. In outline:
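HeLa cells stably expressing CMV-driven firefly luciferase with a downstream miR-21 binding sequence, endogenously expressing miR-21, were treated with titrations (up to about 40uM final) for 48 hours at 37 degree Celsius. Luciferase luminescence was read after lysis.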
For `O=C(NNc1nc2ccccc2s1)Nc1ccccc1`, the Potency is 4.65 µM (active). As for `O=C(Nc1ccc(N2CCCC2)cc1)c1cccc(Cl)c1`, the figure is 0.329 µM (active); as for `COc1c(O)cc2oc(-c3ccc(O)cc3)cc(=O)c2c1O`, 2.33 µM (active).

`C=CCn1c(C)cc(C(=O)COC(=O)c2ccc(N)c([N+](=O)[O-])c2)c1C`: the Potency was 1.85 µM (active). As for `Cc1ccccc1OCC(O)Cn1nnc2ccccc21` (configuration not stated), the figure is 7.36 µM (active); as for `O=C(CNC(=O)c1cccs1)c1ccc(Br)cc1`, 3.29 µM (active). As for `COc1ccc2c(c1)O[C@H](c1ccc3c(c1)OCO3)[C@@H](O)C2=O`, the figure is 11.7 µM (active); as for `Cc1ccccc1CNC(=O)Cc1ccccc1[N+](=O)[O-]`, 5.21 µM (active).

On to `C=CCSc1cc(C)nc2c(-c3ccccc3)cnn12`, for which the Potency was 2.07 µM (active). `Cc1ccnc(SCC(=O)N2CCc3ccccc32)n1`: the Potency is 7.36 µM (active). In the case of `O=c1/c(=C\c2ccc(F)cc2)sc2n1CCCN=2`, the Potency was 1.85 µM (active). As for `CCCCOc1ccc(CSc2nncn2N)cc1`, the figure is 14.7 µM (active). As for `Cc1ccsc1/C=C1\CCC(C2CCCC2)C1=O` (configuration not stated), the figure is 3.69 µM (active). Then `O=C(/C=C/Nc1ccc(F)cc1)c1ccc(Br)cc1`, with 0.927 µM (active); and `Cn1nc(NC(=O)C(F)(F)F)c2ncc(-c3ccc(Cl)cc3)nc21`, with 9.27 µM (active); and `Cc1ccc(/C=N/c2sc3c(c2C#N)CCC3)s1`, with 0.261 µM (active). On to `Cc1ccc(CNC(=O)c2ccc(NC(=O)c3nsc4ccccc34)cc2)cc1`, for which the Potency was 1.65 µM (active).

With `CCCn1c(SCc2nc3ccccc3s2)n[nH]c1=O`, the Potency is 6.56 µM (active).

Take `CC(C)=CCN1CCN(Cc2cnc(N3CCOCC3)s2)CC1CCO` (configuration not stated): the Potency is 1.65 µM (active).

With `Cc1noc(NS(=O)(=O)c2ccc(N/C=C/C(=O)c3ccc4c(c3)OCO4)cc2)c1C`, the Potency was 9.27 µM (active).

`Cc1cc(Cl)c2oc(C(=O)N(C)Cc3ccon3)c(C)c2c1`: the Potency is 4.65 µM (active).

With `O=C(O)c1ccc(N/N=C/c2cccc(C(F)(F)F)c2)cc1`, the Potency is 1.85 µM (active).

On to `CCOC(=O)c1c(C)oc2c1c(C(c1ccccc1)N1CCOCC1)c(O)c1ccccc12` (configuration not stated), for which the Potency was 3.69 µM (active). As to `COc1ccc(OCC(=O)Nc2ccc(-c3nc4cc(Cl)ccc4o3)cc2)cc1`, the Potency is 2.93 µM (active). For `CC1CCC(NC(=O)CNC(=O)c2cccs2)CC1` (configuration not stated), the Potency was 3.29 µM (active).

As for `O=C(COc1ccc(F)cc1)N1CCC(c2ccccc2)C1` (configuration not stated), the Potency is 13.1 µM (active). Then `Nc1cccc(C(=O)OCC(=O)c2ccccc2)c1`, with 7.36 µM (active). Take `COCCCNc1oc(/C=C/c2ccccc2)nc1C#N`: the Potency is 0.464 µM (active). Regarding `O=C(/C=C\Nc1ccc(Br)cc1)c1cccnc1`, the Potency is 1.31 µM (active). Then `CCn1c(NCc2ccc3c(c2)OCO3)nc2ccccc21`, with 16.5 µM (active). As for `Cc1cc2cc(C=C(C#N)C#N)c(Cl)nc2cc1C`, the figure is 7.36 µM (active). Then `O=C(Nc1ccc(NC(=O)c2cccs2)cc1)c1cccs1`, with 5.21 µM (active). With `Nc1c(C(=O)Nc2ccccc2Br)sc2nc(-c3cccs3)ccc12`, the Potency is 7.36 µM (active). Then `O=C1/C(=C/c2ccc(O)c(O)c2)Oc2cc(O)ccc21`, with 8.26 µM (active); and `COc1ccc(-c2noc(-c3cc(C(C)C)[nH]n3)n2)cc1`, with 3.29 µM (active); and `CCc1ccc(C(=O)NC(=S)Nc2ccc3c(c2)OCCO3)cc1`, with 2.07 µM (active). With `CC(NC(=O)c1sc2ccccc2c1Cl)C1CCCO1` (configuration not stated), the Potency is 5.21 µM (active). Turning to `Nc1cccc2c1C(=O)N(CCOc1ccc(F)cc1)C2=O`, the Potency is 0.826 µM (active). Turning to `C/C(=N\NC(=O)COc1ccccc1F)c1cc2ccccc2o1`, the Potency was 8.26 µM (active).

`Fc1ccc(-n2c(-c3ccc4c(c3)OCO4)n[nH]c2=S)cc1Cl`: the Potency was 16.5 µM (active). As for `CCN(Cc1ccccc1)c1ccc(N=Nc2nn(C)c(C)c2[N+](=O)[O-])cc1`, the figure is 18.5 µM (active); as for `Cc1cc(N2CCOCC2)n2ncc(-c3ccc(Cl)cc3)c2n1`, 0.414 µM (active); as for `COc1ccc(-n2cc(-c3ccccc3)nc2SC)cc1`, 8.26 µM (active). Then `N/C(=N\OC(=O)CCC1CCCC1)c1ccccn1`, with 3.29 µM (active); and `c1cn2c(Nc3ccc4c(c3)OCCO4)c(-c3ccc(N4CCOCC4)cc3)nc2cn1`, with 6.56 µM (active); and `Cc1ccc(-c2nc3cccnc3s2)cc1NS(C)(=O)=O`, with 4.14 µM (active). As for `CCCCNC(=O)N(C)c1nc2ccccc2s1`, the Potency is 8.26 µM (active).

Turning to `COc1ccc(-c2cc(=Nc3c(C)n(C)n(-c4ccccc4)c3=O)c3ccccc3o2)cc1`, the Potency was 4.14 µM (active).

In the case of `O=C(NC1CCCC1)c1cc(-c2ccccc2Cl)on1`, the Potency was 1.65 µM (active). Turning to `CC(=O)c1ccc(NC(=O)CSc2nnc(NC(=O)Nc3ccccc3)s2)cc1`, the Potency is 7.36 µM (active). Then `O=C(COc1ccc(Cl)cc1Cl)c1ccc[nH]1`, with 10.4 µM (active); and `O=C(COc1ccc(Br)cc1Br)NC(=S)Nc1cccc(CO)c1`, with 1.65 µM (active); and `Cc1[nH]n(C(N)=S)c(=O)c1N=Nc1ccc2ccccc2c1`, with 1.47 µM (active). As for `Cc1ccc2c(CN(C)Cc3cccc(F)c3)cc(=O)oc2c1`, the figure is 13.1 µM (active); as for `CCOc1cc(CNC(=O)c2ccc(NC(=O)c3nsc4ccccc34)cc2)ccc1OC`, 0.585 µM (active); as for `CSc1nc(N)nc(SCC(=O)OC(C)C)c1C#N`, 13.1 µM (active). As for `COc1nc(-c2ccccc2)nnc1-c1ccccc1`, the figure is 1.17 µM (active); as for `COc1ccccc1CN=C1Nc2ccccc2CS1`, 5.85 µM (active). In the case of `COc1ccccc1NC(=O)Nc1nc2ccc(S(N)(=O)=O)cc2s1`, the Potency is 4.14 µM (active). As for `CCOC(=O)/C=C(\C)N1N=C(c2ccccc2)CC1c1ccccc1` (configuration not stated), the figure is 2.33 µM (active); as for `COc1ccc(/C(C)=N/NC(=O)c2ccccc2N)cc1`, 18.5 µM (active); as for `Cc1cc(C(=O)CSc2ccc3c(c2)OCCO3)c(C)n1C1CC1`, 7.36 µM (active). Turning to `Cc1ccc2c(c1)c1ncnc(N3CCOCC3)c1n2C`, the Potency was 13.1 µM (active).

For `C/C(=N\NC(=O)c1csc(C)c1C)c1ccc(C)s1`, the Potency is 13.1 µM (active).

Consider `Cc1cc(N/N=C/c2ccncc2)nc2ccccc12`, for which the Potency was 5.85 µM (active).

On to `O=C(c1ccc2c3n(nc2c1)-c1ccc(Cl)cc1CO3)N1CCOCC1`, for which the Potency is 5.21 µM (active). Then `Cc1ccc2c(c1)COc1c3ccc(C(=O)N4CCOCC4)cc3nn1-2`, with 5.21 µM (active).
